# Screens: PubChem BioAssay, National Center for Advancing Translational Sciences (NCATS)
# This is one part of a sample in which hits are shown more often than they occur.
# Pf Dd2 inh = qHTS Primary assay for Inhibitors of Plasmodium falciparum Dd2 growth in vitro | P. falciparum Dd2 growth, SYBR Green, 72 h | Potency, µM (doses to about 28.9 µM), inactives show at the top dose activity, negative = inhibition, hits mostly inhibitors | 120,000 compounds, 4.3% hits; active = well fitted inhibition curve with a large enough effect;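 note: plate controls were DMSO vehicle for no effect and reference drug for full effect; nearly all actives have a fitted effect of over 65% in size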
#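 Readout: SYBR Green fluorescence, 485 nm excitation, 535 nm emission, after ~16 h lysis at 37C. Before that, Dd2-infected red cells (2.5% hematocrit) grew 72 h with compound, 29 uM top final concentration.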
# The depositor's hits bear a star; i = inactive; [ ] = dose if it differs, or a comment. Potency is the fitted concentration of half-maximal effect.
SMILES,Pf Dd2 inh
CCc1cc(=O)n(CC(=O)Nc2cc(OC)c(OC)c(OC)c2)c(N2CCOCC2)n1,-4%
CN1CCN(Cc2nc(C3(O)CCN(CC4CC4)CC3)cs2)CC1,17%[44.1 µM]
CC1CCN(C(=O)Cn2c(-c3cccs3)cc3cc(Cl)ccc32)CC1,-8%
CC(=O)N1CCC(C(=O)NCCc2ncc(C)n2C2CCC2)CC1,3%
CN1CC2(CCN(C(=O)CCCc3ccccc3)CC2)CC1C(=O)N1CCOCC1 (stereo not given),2.2µM*
O=S(=O)(c1cccnc1)N1CCCC(Cn2c(C3CC3)nc3cccnc32)C1 (stereo not given),-25%
N#Cc1ccc(CN2CCC3(COC(=O)N3Cc3ccccc3)C2)cc1 (stereo not given),-5%[44.1 µM]
Cc1ccc(N2CC(c3noc(-c4cc(F)cc(F)c4)n3)CC2=O)cc1 (stereo not given),24%
COc1ccc(-c2nc(C3CC3)nc3c2CCN(Cc2cncs2)CC3)cc1,10µM*
Cn1ccnc1CN1C[C@@H](F)[C@@H](OCc2nc3ccc(F)cc3[nH]2)C1,-7%[44.1 µM]
CN(C)[C@@H]1CN(C(=O)C2CCC2)CC[C@@H]1CO,-3%
CCC(C)c1ccc(OCC(=O)Nc2ccc(-c3nc4ncccc4o3)cc2)cc1 (stereo not given),10µM*
CCc1nc(-c2c3n(c(=O)n(CC(=O)Nc4ccc(F)c(Cl)c4)c2=O)CCCC3)no1,-4%
Cc1cccc(NC(=O)c2sc3nc4c(cc3c2N)CN(C(C)C)CC4)c1,11µM*
O=[N+]([O-])c1cccc(-c2noc([C@@H]3C[C@@H](O)CN3Cc3cc4ccccc4o3)n2)c1,-16%[44.1 µM]
COc1ccc(CN2CCCC3(Cc4ccccc4CNC3=O)C2)c(OC)n1 (stereo not given),5µM*
COc1ccccc1NC(=O)c1ccc2c(Cl)c3c(nc2c1)CCCC3,12%
CCc1ccc(NC(=O)Cn2nc3c(cc2=O)CCCCC3)cc1,-23%
CC(C)C[C@@H]1N[C@H](C(=O)O)Cc2cn(CC3CCC3)c3cccc1c23,i
Cc1ccc(OCC(=O)c2ccc3c(c2)N(CC(=O)NC2CCCCC2)C(=O)CO3)c(Cl)c1,i
Cc1ccc2nc(-c3cccc(Cl)c3)c(Nc3ccc4c(c3)OCO4)n2c1,-7%
O=C1NCc2ccccc2CC12CCN(Cc1cnc3ccccc3c1)C2 (stereo not given),-20%
COc1ccc(C(=O)N2CCCN(S(=O)(=O)c3ccccc3)CCC(=O)NCC2)cc1F,-19%
CC(=O)c1cccc(NC(=O)CN2C(=O)NC3(CCC(C)CC3)C2=O)c1 (stereo not given),i
CC(C)CCNC(=O)c1cnc2n1CCN(Cc1cccc(C#N)c1)CC2,-30%[44.1 µM]
SMILES,Pf Dd2 inh
O=[S+]([O-])(Nc1ccccc1)c1ccc2c(c1)OCCN(Cc1ccncc1F)C2,5µM*
CS(=O)(=O)c1ncc(Cl)c(C(=O)N(Cc2ccc(Cl)cc2)Cc2ccco2)n1,i[5.79 µM]
O=C1CCCCC(Cc2cccnc2)(C(=O)O)N1 (stereo not given),40%
CCCCCC(=O)Nc1ccc([C@H]2OCC(=O)N[C@@H]2CO)cc1,i
COc1cc2c(cc1OC)C(COc1cccc(C(F)(F)F)c1)N(C(=O)c1ccc(S(=O)(=O)N3CCCC3)cc1)CC2 (stereo not given),7.9µM*
CN1CCN([C@H]2CCN(C(=O)c3ccsc3)C[C@H]2CCCO)CC1,1%
CCOC(=O)C1=C(CN2CCN(C)CC2)NC(=O)NC1c1ccc(F)cc1 (stereo not given),49%
Cn1nc(C(=O)N2CCOc3ccc(CCC(N)=O)cc3C2)c2ccccc21,i
CCOc1ccc(-c2nonc2NC(=O)c2ccco2)cc1OCC,2.5µM*
O=C(CCc1ccnc(N2CCCC2)c1)NCc1ccc(F)c(Cl)c1,3.2µM*
Cc1cccc(C)c1-c1cc(C(=O)N2CCOCC2)c2cnn(C)c2n1,36%
O=C(c1ccccn1)N1CCN(c2cc(-c3cccs3)[nH]n2)CC1,18%
COc1cc(F)cc(-c2ccc(COc3ccc4c(cnn4CCC(=O)O)c3)cc2)c1,-18%[44.1 µM]
CC(=O)c1ccc(NC(=O)c2cnn(-c3cccc(F)c3)c2-n2cccc2)cc1,4%
Cc1[nH]c2ccccc2c1C(c1ccccc1)c1ccc(Cl)s1 (stereo not given),8.9µM*
COCC1(CNCc2ccc(OC)cc2)C[C@@H](O)[C@@H](O)C1 (stereo not given in full),-15%[44.1 µM]
COc1ccc2c(C)c(C(=O)N3CCCOC(Cn4cccn4)C3)oc2c1 (stereo not given),2%
O=C(c1cc(-c2cccc(C(F)(F)F)c2)c2nncn2n1)N1CCCC1,-21%
CCOC(=O)C1(Cc2ccc(Cl)cc2)CCN(C(=O)c2ccc(C)s2)CC1,-15%
Cc1ccc(CNC(=O)c2ccc3c(c2)N(Cc2cccc(Cl)c2)C(=O)CS3)cc1,i
O=C1CC2(CCN(C(=O)c3ccc4c(c3)OCO4)CC2)Oc2cc(Cl)ccc21,i
O=C(NCc1nnc2n1C(C(=O)NCc1cccnc1)CC2)Nc1cccnc1 (stereo not given),33%
Cc1ccc(C)c(Nc2nn3c(=O)c4ccc(C(=O)NC5CCCCC5)cc4nc3s2)c1,-25%
O=C1Nc2ccccc2CN(CC2CCCCC2)C12CCNCC2,11µM*
CC(=O)Nc1ccc(CN2C(=O)OC3(CCN(Cc4ccccc4)CC3)C2(C)c2ccccc2)cc1 (stereo not given),-19%
SMILES,Pf Dd2 inh
O=C(NC1CCCc2c1[nH]c1ccc(F)cc21)c1cccs1 (stereo not given),i
CCc1ccc2nc(N3CCC(C(=O)NCCC(C)C)CC3)sc2c1,i
COc1cccc2ccc(-c3c(-c4ccccc4)ncn3CCNC(C)=O)nc12,-28%
COc1ccc2[nH]c3c(c2c1)CCN(C)C31CCN(C(=O)c2ccco2)CC1,-10%
CC(C)(O)C#Cc1ccc(CN2CC[C@@H](c3ccc(F)cc3)[C@H](O)C2)s1,i
CCCCNC(=O)CN1C(=O)COc2ccc(S(=O)(=O)N3CCCC3)cc21,32%
CC1CCCN(Cc2cn3c(-c4cccc(Br)c4)nnc3s2)C1 (stereo not given),22%
CC(C)c1noc(C2CCCN(C(=O)NCCc3ccccc3)CCC(=O)NCC2)n1 (stereo not given),39%
CCCS(=O)(=O)Nc1ccc(=O)n2c1[C@@H]1C[C@@H](CN(C(=O)COc3ccccc3)C1)C2,i
O=[S+]1([O-])NC2(CCCN(Cc3ccc(C(F)(F)F)cc3)C2)COc2ccccc21 (stereo not given),0%
CCC(=O)N1Cc2ccccc2CC2(CCN(CCc3ccc(C)cc3)CC2)C1,8.9µM*
COCCN1Cc2ccc(Nc3ccc(OC)cc3)nc2C(C)(C(=O)NCC2CC2)C1 (stereo not given),i
Cc1cccc(OCCCSc2nc(-c3ccc(C(C)(C)C)cc3)nc3cc(=O)[nH]n23)c1C,10µM*
O=C(CN1C(=O)NC2(CCCCC2)C1=O)Nc1ccccc1F,31%
CC(=O)N1CCc2c(sc3c2c(=O)n(CCc2ccccc2)c(=O)n3Cc2ccccc2C)C1,7.9µM*
COC(=O)c1scc(-c2ccc(C)cc2)c1S(=O)(=O)Nc1ccc(N(C)C)cc1,10%
Cn1c(=O)c2c(-c3ccccc3)n(CCCO)cc2n(C)c1=O,3%
N#CC1=C(N)N(c2ccc(Cl)cc2)C2=C(C(=O)CCC2)C1c1cc(CN2CCOCC2)cs1 (stereo not given),13µM*
Cc1ccc(C2C=C(c3ccccc3)Nc3nc(NS(=O)(=O)c4ccc(C)cc4)nn32)cc1 (stereo not given),-14%
CCNC(=O)N1CC(c2nnc(C(C)C)o2)C2(CCOCC2)C1 (stereo not given),46%
COc1ccc2[nH]c3c(c2c1)CCNC31CCN(C(=O)C(C)C)CC1,i
